C diff growth: inhibitors of Clostridium difficile growth | growth activity, negative = inhibition, % at 16 µg/mL (by protocol) | Clostridium difficile clinical isolate growth, OD600, 24 h; hits give low values | 0.25% of 86,000 active;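 active = mean growth activity at or below -80% and every replicate also at or below -80%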;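 note: 0% = DMSO wells and -100% = levofloxacin 16 µg/mL wells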
Pf Dd2 inh: blocks growth of Plasmodium falciparum Dd2 parasites; P. falciparum Dd2 growth, SYBR Green, 72 h; hits give low values; activity change, % at 10 µM; 2.3% of 94,000 active; AID 1159554; in the data active = activity change below about -80%
Starred values were filed as active, the others as inactive; . = no result given; ! = not active in a repeat. An excerpt weighted towards active compounds, which were near 2.3% of everything screened.

SMILES	C diff growth	Pf Dd2 inh
C[C@@H]1CN([C@H](C)CO)C(=O)c2cc(C#C[C@@H](C)O)cnc2O[C@@H]1CN(C)C(=O)c1ccccc1	2	35
O=C(Cc1ccncc1)Nc1ccc2c(c1)[C@@H]1C[C@H](CC(=O)N3CCOCC3)O[C@@H](CO)[C@@H]1O2	0	14
COCC(=O)N1CCC2(CC1)CN(Cc1cccc(OC)c1)[C@@H](CO)c1[nH]c3cc(OC)ccc3c12	3	-92*
C[C@@H]1CN([C@H](C)CO)C(=O)c2cccc(NC(=O)CCCCCC(=O)Nc3ccccc3N)c2O[C@H]1CN(C)C(=O)Nc1ccccc1	1	-59
CO[C@@H]1CN(C)C(=O)c2ccc(NC(=O)Nc3cccc(F)c3)cc2OC[C@H](C)NC[C@@H]1C	.	7
CCCC#Cc1cnc2c(c1)C(=O)N([C@@H](C)CO)C[C@@H](C)[C@@H](CN(C)C(=O)C1CCCCC1)O2	4	-32
C[C@@H]1CN([C@@H](C)CO)C(=O)c2cc(NC(=O)c3ccccc3)ccc2O[C@@H](C)CCCCO[C@@H]1CN(C)C(=O)Nc1ccc(C(F)(F)F)cc1	-10	-87*
COc1ccccc1NC(=O)N1CCCCN2[C@@H](CO)[C@@H](c3ccc(C#CC4CC4)cc3)[C@@H]2C1	48	-90*
COc1ccc(NC(=O)Nc2ccc3c(c2)C(=O)N([C@H](C)CO)C[C@H](C)[C@H](CN(C)S(=O)(=O)c2ccc(C)cc2)OCCCC[C@@H](C)O3)cc1	.	-88*
C[C@@H]1CCCCO[C@@H](CN(C)C(=O)Nc2ccc(C(F)(F)F)cc2)[C@@H](C)CN([C@H](C)CO)C(=O)c2cc(NC(=O)c3ccccc3)ccc2O1	-1	-73
COc1ccc(NC(=O)N(C)C[C@H]2OCCCC[C@H](C)Oc3ccc(NC(=O)Nc4cccc5ccccc45)cc3C(=O)N([C@H](C)CO)C[C@H]2C)cc1	3	-86*
C[C@@H]1CN([C@H](C)CO)C(=O)c2cc(NC(=O)Nc3cccc4ccccc34)ccc2O[C@@H](C)CCCCO[C@H]1CN(C)Cc1ccc(C(F)(F)F)cc1	9	-85*
COc1cccc(S(=O)(=O)N(C)C[C@@H]2Oc3ncc(C#Cc4ccc(OC)c(OC)c4)cc3C(=O)N([C@H](C)CO)C[C@@H]2C)c1	4	-92*
COc1ccc(-c2cnc3c(c2)C(=O)N([C@@H](C)CO)C[C@H](C)[C@H](CN(C)S(=O)(=O)c2ccc(OC)cc2)O3)cc1	.	-83*
COc1cccc(NC(=O)N(C)C[C@H]2Oc3cc(C#Cc4ccccc4)ccc3S(=O)(=O)N([C@H](C)CO)C[C@H]2C)c1	12	-74
C[C@@H]1CCCCO[C@@H](CN(C)Cc2ccc(Cl)c(Cl)c2)[C@H](C)CN([C@H](C)CO)C(=O)c2cc(NC(=O)CCC(F)(F)F)ccc2O1	-12	-88*
CCCN(C)C[C@@H]1OCCCC[C@@H](C)Oc2ccc(NC(=O)C3CCCCC3)cc2C(=O)N([C@@H](C)CO)C[C@@H]1C	19	-34
C[C@@H]1CCCCO[C@@H](CN(C)CC2CC2)[C@H](C)CN([C@@H](C)CO)C(=O)c2cc(NC(=O)c3ccccc3)ccc2O1	-9	-6
C[C@@H]1CN([C@@H](C)CO)C(=O)c2cc(NC(=O)Nc3ccc(C(F)(F)F)cc3)ccc2O[C@H]1CN(C)CC1CCCCC1	-2	-86*
C[C@@H]1CN([C@H](C)CO)C(=O)c2cccc(NC(=O)CCCCCC(=O)Nc3ccccc3N)c2O[C@H]1CN(C)Cc1ccc(Cl)c(Cl)c1	-10	-86*
C[C@@H]1CN([C@@H](C)CO)C(=O)c2cccc(NC(=O)NC3CCCCC3)c2O[C@H]1CN(C)Cc1ccc(C(=O)O)cc1	12	5
CCCNC(=O)Nc1ccc2c(c1)C(=O)N(C)C[C@@H](OC)[C@@H](C)CN(C(C)=O)[C@@H](C)CO2	.	-2
C[C@@H]1CCCCO[C@H](CN(C)S(=O)(=O)c2ccccc2)[C@H](C)CN([C@@H](C)CO)C(=O)c2cc(NC(=O)c3ccccc3)ccc2O1	.	-56
CC(C)C(=O)Nc1ccc2c(c1)C(=O)N(C)[C@H]1CC[C@@H](CC(=O)NCc3cccc(F)c3)O[C@H]1CO2	-1	-16
C[C@H]1CCCCO[C@@H](CN(C)CC2CCCCC2)[C@@H](C)CN([C@@H](C)CO)C(=O)c2cc(NC(=O)Nc3ccc(C(F)(F)F)cc3)ccc2O1	-68	-82*
SMILES	C diff growth	Pf Dd2 inh
Cc1ccc(S(=O)(=O)Nc2ccc3c(c2)C(=O)N([C@H](C)CO)C[C@H](C)[C@@H](CN(C)S(=O)(=O)c2ccc(Cl)cc2)OCCCC[C@@H](C)O3)cc1	-3	-45
CO[C@@H]1CN(C)C(=O)c2cc(NC(=O)Nc3ccccc3F)ccc2OC[C@@H](C)N(Cc2ccccc2F)C[C@H]1C	0	-66
O=C(C[C@H]1C=C[C@@H](NC(=O)C2CCOCC2)[C@H](CO)O1)NCc1ccncc1	.	11
O=C(C1CCC1)N1CC2(C1)[C@H](c1ccccc1)[C@H](CO)N2C(=O)c1ccccn1	-3	31
O=C(C1CC1)N1C[C@@H]2N[C@H](C1)C2c1ccc(-c2cccc(F)c2)cc1 (stereo partly drawn)	1	-81*!
CO[C@@H]1CN(C)C(=O)c2cc(NC(=O)c3cc(C)on3)ccc2OC[C@@H](C)N(S(=O)(=O)c2ccccc2)C[C@H]1C	.	-42
C[C@H]1CN([C@@H](C)CO)C(=O)c2cccc(NC(=O)c3ccc(-c4nccs4)cc3)c2O[C@H]1CN(C)C(=O)Nc1cccc2ccccc12	-3	12
Cc1noc(C)c1NC(=O)Nc1ccc2c(c1)C(=O)N([C@H](C)CO)C[C@H](C)[C@@H](CN(C)C(=O)Nc1ccc(C(F)(F)F)cc1)OCCCC[C@H](C)O2	0	-77
NCC[C@@H]1CC[C@@H](NC(=O)NC2CCCCC2)[C@@H](CO)O1	0	1
C[C@@H]1CN([C@@H](C)CO)C(=O)c2c(c3ccccc3n2C)-c2ccccc2CO[C@H]1CN(C)S(=O)(=O)c1cccc(F)c1	8	-67
C[C@@H]1CN([C@H](C)CO)C(=O)Cc2cc(NC(=O)Nc3cccc4ccccc34)ccc2O[C@H]1CN(C)S(=O)(=O)c1cn(C)cn1	0	15
C[C@@H]1CN([C@H](C)CO)C(=O)c2cc(C#C[C@@H](C)O)cnc2O[C@@H]1CN(C)C(=O)c1ccncc1	0	8
CO[C@@H]1CN(C)C(=O)c2ccc(NC(C)=O)cc2OC[C@H](C)N(C(=O)CN(C)C)C[C@@H]1C	2	19
COc1ccc(CN2C[C@@H](C)[C@H](OC)CN(C)C(=O)c3ccc(NC(=O)c4nc5ccccc5s4)cc3OC[C@H]2C)cc1	9	-88*
C[C@H]1CCCCO[C@@H](CN(C)Cc2ccc(Cl)c(Cl)c2)[C@@H](C)CN([C@@H](C)CO)C(=O)c2cc(NC(=O)Nc3ccc(C(F)(F)F)cc3)ccc2O1	5	-78
CN1CCN(C(=O)C[C@H]2C[C@H]3c4cc(NC(=O)Nc5ccc(C(F)(F)F)cc5)ccc4O[C@H]3[C@H](CO)O2)CC1	0	-58

High-throughput results: PubChem, Broad Institute
